{"source": "PubChem BioAssay AID1159580", "about": "(chemical genetic matrix, 2015)", "assay": "chemical genetic growth profiling, strain panel (AID 1159580);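 note: tested at 20 µM; growth read once vehicle control cultures reached saturation at 30 °C; 1 = growth at the plate median or of vehicle wells; lower values mean less growth of the strain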", "details": "growth OD", "note": "Where “and” joins values, the source holds several entries; their conditions need not be identical. Equal values may be shown once. Screen size: about 5,500 compounds; about 2,000 (36%) were called active. About 18% were inconclusive and are not listed. The list shows a part of the results. A number with no mark means an inactive call. Cut-off read from the data, not from the text of the source: active = normalized growth mostly below about 0.91 (no sharp cut-off); inconclusive = no clear call, values can overlap the other calls; inactive = mostly above about 0.92.", "data": [{"compound": "NC(N)=NC(=O)c1nc(Cl)c(N)nc1N", "values": [{"measurement": "normalized growth", "setting": "S. cerevisiae deletion strains, locus YKL009W, strain mrt4, active compounds read low", "result": 1.03}, {"measurement": "normalized growth", "setting": "S. cerevisiae deletion strains, locus YKL068W, active compounds read low", "result": 1}, {"measurement": "normalized growth", "setting": "S. cerevisiae deletion strains, locus YKL085W, strain MDH1 (second series), active compounds read low", "result": 1.01}, {"measurement": "normalized growth", "setting": "S. cerevisiae deletion strains, locus YKL085W, strain MDH1, active compounds read low", "result": 1.01}, {"measurement": "normalized growth", "setting": "S. cerevisiae deletion strains, locus YKL160W, strain elf1, active compounds read low", "result": 1.02}, {"measurement": "normalized growth", "setting": "S. cerevisiae deletion strains, locus YKL190W, strain CNB1, active compounds read low", "result": 0.994}, {"measurement": "normalized growth", "setting": "S. cerevisiae deletion strains, locus YKR001C, strain vps1, active compounds read low", "result": 1.02}, {"measurement": "normalized growth", "setting": "S. cerevisiae deletion strains, locus YKR026C, strain gcn3, active compounds read low", "result": 1.03}, {"measurement": "normalized growth", "setting": "S. cerevisiae deletion strains, locus YKR091W, strain srl3, active compounds read low", "result": 1.03}, {"measurement": "normalized growth", "setting": "S. cerevisiae deletion strains, locus YLL001W, strain dnm1, active compounds read low", "result": 1.02}, {"measurement": "normalized growth", "setting": "S. cerevisiae deletion strains, locus YLL026W, active compounds read low", "result": 1.02}, {"measurement": "normalized growth", "setting": "S. cerevisiae deletion strains, locus YLL041C, strain sdh2, active compounds read low", "result": 1}, {"measurement": "normalized growth", "setting": "S. cerevisiae deletion strains, locus YLR027C, strain aat2, active compounds read low", "result": 1.02}, {"measurement": "normalized growth", "setting": "S. cerevisiae deletion strains, locus YLR039C, strain RIC1, active compounds read low", "result": 1.31}, {"measurement": "normalized growth", "setting": "S. cerevisiae deletion strains, locus YLR058C, strain SHM2, active compounds read low", "result": 1.01}, {"measurement": "normalized growth", "setting": "S. cerevisiae deletion strains, locus YLR102C, strain apc9, active compounds read low", "result": 1}, {"measurement": "normalized growth", "setting": "S. cerevisiae deletion strains, locus YLR113W, strain HOG1, active compounds read low", "result": 1.03}, {"measurement": "normalized growth", "setting": "S. cerevisiae deletion strains, locus YLR221C, strain rsa3, active compounds read low", "result": 1.03}, {"measurement": "normalized growth", "setting": "S. cerevisiae deletion strains, locus YLR258W, strain gsy2, active compounds read low", "result": 1.02}, {"measurement": "normalized growth", "setting": "S. cerevisiae deletion strains, locus YLR262C, strain YPT6 (second series), active compounds read low", "result": 1.02}, {"measurement": "normalized growth", "setting": "S. cerevisiae deletion strains, locus YLR262C, strain YPT6, active compounds read low", "result": "1.41 [resistant] (active)"}, {"measurement": "normalized growth", "setting": "S. cerevisiae deletion strains, locus YLR268W, strain sec22, active compounds read low", "result": 1.05}, {"measurement": "normalized growth", "setting": "S. cerevisiae deletion strains, locus YLR320W, strain mms22, active compounds read low", "result": 1.01}, {"measurement": "normalized growth", "setting": "S. cerevisiae deletion strains, locus YLR330W, strain CHS5, active compounds read low", "result": 1.01}, {"measurement": "normalized growth", "setting": "S. cerevisiae deletion strains, locus YLR342W, strain FKS1 (second series), active compounds read low", "result": 0.893}, {"measurement": "normalized growth", "setting": "S. cerevisiae deletion strains, locus YLR342W, strain FKS1, active compounds read low", "result": 1.03}, {"measurement": "normalized growth", "setting": "S. cerevisiae deletion strains, locus YLR357W, strain rsc2, active compounds read low", "result": 1.02}, {"measurement": "normalized growth", "setting": "S. cerevisiae deletion strains, locus YLR370C, strain arc18, active compounds read low", "result": 1.01}, {"measurement": "normalized growth", "setting": "S. cerevisiae deletion strains, locus YLR371W, strain rom2, active compounds read low", "result": 1.03}, {"measurement": "normalized growth", "setting": "S. cerevisiae deletion strains, locus YLR384C, strain iki3, active compounds read low", "result": 1.03}, {"measurement": "normalized growth", "setting": "S. cerevisiae deletion strains, locus YLR418C, strain cdc73, active compounds read low", "result": 0.94}, {"measurement": "normalized growth", "setting": "S. cerevisiae deletion strains, locus YML016C, strain PPZ1, active compounds read low", "result": 1.01}, {"measurement": "normalized growth", "setting": "S. cerevisiae deletion strains, locus YML032C, strain rad52, active compounds read low", "result": 1.01}, {"measurement": "normalized growth", "setting": "S. cerevisiae deletion strains, locus YML120C, strain ndi1, active compounds read low", "result": 1.01}, {"measurement": "normalized growth", "setting": "S. cerevisiae deletion strains, locus YML124C, strain tub3, active compounds read low", "result": 1.02}, {"measurement": "normalized growth", "setting": "S. cerevisiae deletion strains, locus YMR058W, strain fet3, active compounds read low", "result": 1.01}, {"measurement": "normalized growth", "setting": "S. cerevisiae deletion strains, locus YMR078C, strain ctf18, active compounds read low", "result": 1.02}, {"measurement": "normalized growth", "setting": "S. cerevisiae deletion strains, locus YMR125W, strain sto1, active compounds read low", "result": 1.02}, {"measurement": "normalized growth", "setting": "S. cerevisiae deletion strains, locus YMR129W, active compounds read low", "result": 1}, {"measurement": "normalized growth", "setting": "S. cerevisiae deletion strains, locus YMR205C, strain PFK2, active compounds read low", "result": 1.02}, {"measurement": "normalized growth", "setting": "S. cerevisiae deletion strains, locus YMR223W, strain ubp8, active compounds read low", "result": 1.01}, {"measurement": "normalized growth", "setting": "S. cerevisiae deletion strains, locus YMR231W, strain pep5, active compounds read low", "result": 1.02}, {"measurement": "normalized growth", "setting": "S. cerevisiae deletion strains, locus YMR307W, strain GAS1, active compounds read low", "result": "1.02 and 0.992"}, {"measurement": "normalized growth", "setting": "S. cerevisiae deletion strains, locus YNL067W, strain RPL9B, active compounds read low", "result": 1}, {"measurement": "normalized growth", "setting": "S. cerevisiae deletion strains, locus YNL071W, strain lat1, active compounds read low", "result": 1.01}, {"measurement": "normalized growth", "setting": "S. cerevisiae deletion strains, locus YNL128W, strain TEP1, active compounds read low", "result": 0.981}, {"measurement": "normalized growth", "setting": "S. cerevisiae deletion strains, locus YNL153C, strain GIM3, active compounds read low", "result": 1}, {"measurement": "normalized growth", "setting": "S. cerevisiae deletion strains, locus YNL175C, strain NOP13, active compounds read low", "result": 0.994}, {"measurement": "normalized growth", "setting": "S. cerevisiae deletion strains, locus YNL183C, strain NPR1, active compounds read low", "result": 0.948}, {"measurement": "normalized growth", "setting": "S. cerevisiae deletion strains, locus YNL197C, strain WHI3, active compounds read low", "result": 0.992}, {"measurement": "normalized growth", "setting": "S. cerevisiae deletion strains, locus YNL209W, strain ssb2, active compounds read low", "result": 1}, {"measurement": "normalized growth", "setting": "S. cerevisiae deletion strains, locus YNL224C, strain SQS1, active compounds read low", "result": 1}, {"measurement": "normalized growth", "setting": "S. cerevisiae deletion strains, locus YNL233W, strain BNI4, active compounds read low", "result": 1}, {"measurement": "normalized growth", "setting": "S. cerevisiae deletion strains, locus YNL248C, strain rpa49, active compounds read low", "result": 1.03}, {"measurement": "normalized growth", "setting": "S. cerevisiae deletion strains, locus YNL250W, strain rad50, active compounds read low", "result": 1.02}, {"measurement": "normalized growth", "setting": "S. cerevisiae deletion strains, locus YNL271C, strain bni1, active compounds read low", "result": 1.03}, {"measurement": "normalized growth", "setting": "S. cerevisiae deletion strains, locus YNL298W, strain CLA4, active compounds read low", "result": 1.02}, {"measurement": "normalized growth", "setting": "S. cerevisiae deletion strains, locus YNL307C, strain MCK1, active compounds read low", "result": 1.01}, {"measurement": "normalized growth", "setting": "S. cerevisiae deletion strains, locus YNL322C, strain KRE1 (second series), active compounds read low", "result": 1.02}, {"measurement": "normalized growth", "setting": "S. cerevisiae deletion strains, locus YNL322C, strain KRE1, active compounds read low", "result": 1.01}, {"measurement": "normalized growth", "setting": "S. cerevisiae deletion strains, locus YNR049C, strain mso1, active compounds read low", "result": 1.02}, {"measurement": "normalized growth", "setting": "S. cerevisiae deletion strains, locus YNR052C, strain pop2, active compounds read low", "result": 1.01}, {"measurement": "normalized growth", "setting": "S. cerevisiae deletion strains, locus YOL006C, strain TOP1, active compounds read low", "result": 0.949}, {"measurement": "normalized growth", "setting": "S. cerevisiae deletion strains, locus YOL012C, strain htz1", "result": 1.27}, {"measurement": "normalized growth", "setting": "S. cerevisiae deletion strains, locus YOL147C, strain pex11, active compounds read low", "result": 1.02}, {"measurement": "normalized growth", "setting": "S. cerevisiae deletion strains, locus YOR001W, strain rrp6, active compounds read low", "result": 1.03}, {"measurement": "normalized growth", "setting": "S. cerevisiae deletion strains, locus YOR061W, strain CKA2, active compounds read low", "result": 1.01}, {"measurement": "normalized growth", "setting": "S. cerevisiae deletion strains, locus YOR069W, strain VPS5, active compounds read low", "result": 1}, {"measurement": "normalized growth", "setting": "S. cerevisiae deletion strains, locus YOR070C, strain gyp1, active compounds read low", "result": 1.01}, {"measurement": "normalized growth", "setting": "S. cerevisiae deletion strains, locus YOR080W, strain dia2, active compounds read low", "result": 1.04}, {"measurement": "normalized growth", "setting": "S. cerevisiae deletion strains, locus YOR083W, strain WHI5 (second series), active compounds read low", "result": 1.01}, {"measurement": "normalized growth", "setting": "S. cerevisiae deletion strains, locus YOR083W, strain WHI5, active compounds read low", "result": 1.04}, {"measurement": "normalized growth", "setting": "S. cerevisiae deletion strains, locus YOR106W, strain vam3, active compounds read low", "result": 0.997}, {"measurement": "normalized growth", "setting": "S. cerevisiae deletion strains, locus YOR136W, strain idh2, active compounds read low", "result": 1.04}, {"measurement": "normalized growth", "setting": "S. cerevisiae deletion strains, locus YOR144C, strain elg1, active compounds read low", "result": 1.01}, {"measurement": "normalized growth", "setting": "S. cerevisiae deletion strains, locus YOR184W, strain ser1, active compounds read low", "result": 1.05}, {"measurement": "normalized growth", "setting": "S. cerevisiae deletion strains, locus YOR231W, strain MKK1, active compounds read low", "result": 0.998}, {"measurement": "normalized growth", "setting": "S. cerevisiae deletion strains, locus YOR265W, strain rbl2, active compounds read low", "result": 1.02}, {"measurement": "normalized growth", "setting": "S. cerevisiae deletion strains, locus YOR270C, strain vph1, active compounds read low", "result": 1.03}, {"measurement": "normalized growth", "setting": "S. cerevisiae deletion strains, locus YOR290C, strain snf2, active compounds read low", "result": 0.985}, {"measurement": "normalized growth", "setting": "S. cerevisiae deletion strains, locus YOR316C, strain cot1, active compounds read low", "result": 1.01}, {"measurement": "normalized growth", "setting": "S. cerevisiae deletion strains, locus YPL051W, strain arl3, active compounds read low", "result": 1.03}, {"measurement": "normalized growth", "setting": "S. cerevisiae deletion strains, locus YPL078C, strain atp4, active compounds read low", "result": 1.04}, {"measurement": "normalized growth", "setting": "S. cerevisiae deletion strains, locus YPL106C, strain sse1, active compounds read low", "result": 1}, {"measurement": "normalized growth", "setting": "S. cerevisiae deletion strains, locus YPL240C, strain hsp82, active compounds read low", "result": 1.02}, {"measurement": "normalized growth", "setting": "S. cerevisiae deletion strains, locus YPL241C, strain CIN2, active compounds read low", "result": "0.998 and 0.996"}, {"measurement": "normalized growth", "setting": "S. cerevisiae deletion strains, locus YPL256C, strain CLN2, active compounds read low", "result": 1.01}, {"measurement": "normalized growth", "setting": "S. cerevisiae deletion strains, locus YPR119W, strain clb2, active compounds read low", "result": 1.01}, {"measurement": "normalized growth", "setting": "S. cerevisiae deletion strains, locus YPR141C, strain kar3, active compounds read low", "result": 1.01}, {"measurement": "normalized growth", "setting": "S. cerevisiae deletion strains, locus YPR163C, strain tif3, active compounds read low", "result": 1.02}, {"measurement": "normalized growth", "setting": "S. cerevisiae deletion strains, locus YPR167C, strain met16, active compounds read low", "result": 1.02}, {"measurement": "normalized growth", "setting": "S. cerevisiae deletion strains, strain wtn01, active compounds read low", "result": 1.01}, {"measurement": "normalized growth", "setting": "S. cerevisiae strains, strain wild type, active compounds read low", "result": 1}]}]}
